Data published in the supplement of paper PMC10849652.
The full data set covers some 7,900 targets. This sample favours those with a hit. About 0.6% of all pairs of compound and target were hits.

How the values were obtained:
Assay in all cases: log2 fold change, soluble protein after heating vs DMSO (PISA); higher = thermal stabilisation; K562 cells, 10 uM, 30 min; active = over 0.2 and 3.5 SD of the protein, either way, in both replicates (recomputed)
[1] = compound: COC1=CC=C(C=C1)CN2C=CC3=C2C=C(C=C3)C(=O)NO
How it was run: (§1)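 K562 cells at 2×10^6 cells/mL were exposed to 10 μM compound for 30 min, then aliquots were heated for 3 min across 48°C-58°C, pooled, and extracted in PBS containing 0.5% NP-40 at 4°C. The supernatant after 21,000xg for 90 min was taken as soluble protein and measured by TMTpro 16plex LC-MS/MS with channel sums equalised. Thermal stability is reported relative to control samples, with values from duplicates. Fold changes are given on a log2 scale.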

filanesib = compound: CON(C)C(=O)N1N=C(c2cc(F)ccc2F)S[C@@]1(CCCN)c1ccccc1 [filanesib]
How it was run: as §1

zotarolimus = compound: CO[C@H]1C[C@@H]2CC[C@@H](C)[C@@](O)(O2)C(=O)C(=O)N2CCCC[C@H]2C(=O)O[C@H]([C@H](C)C[C@@H]2CC[C@H](n3cnnn3)[C@H](OC)C2)CC(=O)[C@H](C)/C=C(\C)[C@@H](O)[C@@H](OC)C(=O)[C@H](C)C[C@H](C)/C=C/C=C/C=C/1C [zotarolimus]
How it was run: as §1

idasanutlin = compound: COc1cc(C(=O)O)ccc1NC(=O)[C@@H]1N[C@@H](CC(C)(C)C)[C@](C#N)(c2ccc(Cl)cc2F)[C@H]1c1cccc(Cl)c1F [idasanutlin]
How it was run: as §1

alisertib = compound: COc1cc(Nc2ncc3c(n2)-c2ccc(Cl)cc2C(c2c(F)cccc2OC)=NC3)ccc1C(=O)O [alisertib]
How it was run: as §1

[2] = compound: COc1cc2nc(-c3cc(F)ccc3O)nc(N[C@@H]3CNC[C@H]3C(C)(C)O)c2cc1OC
How it was run: as §1

gefitinib = compound: COc1cc2ncnc(Nc3ccc(F)c(Cl)c3)c2cc1OCCCN1CCOCC1 [gefitinib]
How it was run: as §1

[3] = compound: COc1cccc2cc(-c3nc([C@H]4CC[C@H](C(=O)O)CC4)n4ncnc(N)c34)[nH]c12
How it was run: as §1

lapatinib = compound: CS(=O)(=O)CCNCc1ccc(-c2ccc3ncnc(Nc4ccc(OCc5cccc(F)c5)c(Cl)c4)c3c2)o1 [lapatinib]
How it was run: as §1

[4] = compound: CS(=O)(=O)c1ccc(-c2cnc(N)c(C(=O)Nc3ccccc3)n2)cc1
How it was run: as §1

crizotinib = compound: C[C@@H](Oc1cc(-c2cnn(C3CCNCC3)c2)cnc1N)c1c(Cl)ccc(F)c1Cl [crizotinib]
How it was run: as §1

[5] = compound: C[C@@H]1COCCN1C2=NC(=NC(=C2)C3(CC3)S(=O)(=O)C)C4=C5C=CNC5=CC=C4
How it was run: as §1

[6] = compound: C[C@H](C1=CC=C(C=C1)C(=O)NC2=C3C=CNC3=NC=C2)N
How it was run: as §1

duvelisib = compound: C[C@H](Nc1ncnc2nc[nH]c12)c1cc2cccc(Cl)c2c(=O)n1-c1ccccc1 [duvelisib]
How it was run: as §1

tozasertib = compound: Cc1cc(Nc2cc(N3CCN(C)CC3)nc(Sc3ccc(NC(=O)C4CC4)cc3)n2)n[nH]1 [tozasertib]
How it was run: as §1

[7] = compound: Cc1cc(SCc2sc(-c3ccc(C(F)(F)F)cc3)nc2C)ccc1OCC(=O)O
How it was run: as §1

doramapimod = compound: Cc1ccc(-n2nc(C(C)(C)C)cc2NC(=O)Nc2ccc(OCCN3CCOCC3)c3ccccc23)cc1 [doramapimod]
How it was run: as §1

ispinesib = compound: Cc1ccc(C(=O)N(CCCN)[C@@H](c2nc3cc(Cl)ccc3c(=O)n2Cc2ccccc2)C(C)C)cc1 [ispinesib]
How it was run: as §1

pictilisib = compound: CS(=O)(=O)N1CCN(Cc2cc3nc(-c4cccc5[nH]ncc45)nc(N4CCOCC4)c3s2)CC1 [pictilisib]
How it was run: as §1

gandotinib = compound: Cc1cc(Nc2cc(CN3CCOCC3)c3nc(C)c(Cc4ccc(Cl)cc4F)n3n2)n[nH]1 [gandotinib]
How it was run: as §1

Measured: log2 fold change

PTP4A2 (UniProt Q12974)
UniProt Q12974, sequence (Q12974 whole entry, looked up): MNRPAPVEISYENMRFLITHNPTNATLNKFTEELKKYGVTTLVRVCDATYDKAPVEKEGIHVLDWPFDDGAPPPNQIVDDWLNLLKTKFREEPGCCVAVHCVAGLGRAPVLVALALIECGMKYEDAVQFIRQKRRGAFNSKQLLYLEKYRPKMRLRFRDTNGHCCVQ
inactive: [1] 0.078 | filanesib -0.062 | zotarolimus -0.022 | idasanutlin -0.079 | alisertib -0.055 | [2] 0.033 | gefitinib -0.007 | [3] -0.11 | lapatinib -0.078 | [4] -0.001 | crizotinib 0.047 | [5] 0.026 | [6] -0.01 | duvelisib -0.057 | tozasertib 0.017 | [7] 0.05 | doramapimod -0.047 | ispinesib 0.154

POLD3 (UniProt Q15054)
UniProt Q15054, sequence (Q15054 whole entry, looked up): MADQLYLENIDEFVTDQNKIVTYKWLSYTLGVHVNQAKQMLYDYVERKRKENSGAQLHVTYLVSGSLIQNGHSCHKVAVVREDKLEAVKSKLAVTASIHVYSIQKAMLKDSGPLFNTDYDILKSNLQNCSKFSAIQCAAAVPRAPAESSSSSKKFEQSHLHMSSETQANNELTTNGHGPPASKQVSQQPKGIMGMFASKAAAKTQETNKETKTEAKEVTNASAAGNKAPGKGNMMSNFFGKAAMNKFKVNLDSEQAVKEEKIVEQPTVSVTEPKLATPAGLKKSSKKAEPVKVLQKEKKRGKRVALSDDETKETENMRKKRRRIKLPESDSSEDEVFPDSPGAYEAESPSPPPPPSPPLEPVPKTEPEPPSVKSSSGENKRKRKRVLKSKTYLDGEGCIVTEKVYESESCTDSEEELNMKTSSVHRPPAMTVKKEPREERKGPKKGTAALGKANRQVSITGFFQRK
inactive: [1] 0.002 | filanesib -0.176 | zotarolimus 0.123 | idasanutlin -0.029 | alisertib 0.002 | [2] -0.05 | gefitinib 0.066 | [3] 0.1 | lapatinib 0.098 | pictilisib 0.004 | [4] 0.177 | crizotinib -0.055 | [5] 0.155 | [6] -0.076 | duvelisib 0.018 | gandotinib -0.049 | tozasertib 0.048 | [7] 0.008 | doramapimod -0.012 | ispinesib -0.123

PPP6R1 (UniProt Q9UPN7)
UniProt Q9UPN7, sequence (Q9UPN7 whole entry, looked up): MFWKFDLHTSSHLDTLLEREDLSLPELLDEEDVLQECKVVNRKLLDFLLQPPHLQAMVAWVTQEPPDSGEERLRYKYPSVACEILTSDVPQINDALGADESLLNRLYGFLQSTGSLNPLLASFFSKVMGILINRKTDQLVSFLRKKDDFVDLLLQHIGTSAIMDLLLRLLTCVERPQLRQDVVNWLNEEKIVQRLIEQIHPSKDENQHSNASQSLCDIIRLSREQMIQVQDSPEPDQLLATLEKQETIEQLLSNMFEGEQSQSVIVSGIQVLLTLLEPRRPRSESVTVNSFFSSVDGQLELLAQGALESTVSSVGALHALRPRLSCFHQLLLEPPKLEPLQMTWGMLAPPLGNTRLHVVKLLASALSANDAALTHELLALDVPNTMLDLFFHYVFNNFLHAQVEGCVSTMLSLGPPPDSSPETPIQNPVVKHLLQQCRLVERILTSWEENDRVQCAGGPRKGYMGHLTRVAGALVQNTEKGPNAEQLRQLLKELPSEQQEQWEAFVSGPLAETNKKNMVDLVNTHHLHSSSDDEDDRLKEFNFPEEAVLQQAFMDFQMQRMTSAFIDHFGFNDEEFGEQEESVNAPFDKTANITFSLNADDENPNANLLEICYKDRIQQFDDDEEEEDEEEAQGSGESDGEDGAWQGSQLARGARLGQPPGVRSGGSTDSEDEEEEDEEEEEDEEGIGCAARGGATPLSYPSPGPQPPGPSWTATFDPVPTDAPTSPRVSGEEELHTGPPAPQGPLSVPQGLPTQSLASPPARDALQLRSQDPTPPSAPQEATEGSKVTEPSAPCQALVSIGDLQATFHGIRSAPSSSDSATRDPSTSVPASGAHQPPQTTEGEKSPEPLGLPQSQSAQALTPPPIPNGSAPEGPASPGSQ
inactive: [1] -0.002 | filanesib -0.072 | zotarolimus -0.005 | idasanutlin -0.032 | alisertib -0.098 | [2] -0.055 | gefitinib 0.012 | [3] 0.014 | lapatinib 0.016 | pictilisib 0 | [4] -0.013 | crizotinib -0.018 | [5] 0.125 | [6] 0.012 | duvelisib 0.027 | gandotinib -0.078 | tozasertib 0.084 | [7] -0.01 | doramapimod 0.01 | ispinesib -0.002

PTK2B (UniProt Q14289)
inactive: [1] 0.083 | filanesib -0.077 | zotarolimus 0.019 | idasanutlin 0.026 | alisertib 0.064 | [2] 0.345 | gefitinib -0.011 | [3] -0.057 | lapatinib -0.022 | pictilisib 0.117 | [4] -0.029 | [5] -0.03 | [6] 0.234 | duvelisib 0.182 | gandotinib -0.03 | tozasertib -0.067 | [7] 0.016 | ispinesib -0.233

PYGL (UniProt P06737)
UniProt P06737, sequence (P06737 whole entry, looked up): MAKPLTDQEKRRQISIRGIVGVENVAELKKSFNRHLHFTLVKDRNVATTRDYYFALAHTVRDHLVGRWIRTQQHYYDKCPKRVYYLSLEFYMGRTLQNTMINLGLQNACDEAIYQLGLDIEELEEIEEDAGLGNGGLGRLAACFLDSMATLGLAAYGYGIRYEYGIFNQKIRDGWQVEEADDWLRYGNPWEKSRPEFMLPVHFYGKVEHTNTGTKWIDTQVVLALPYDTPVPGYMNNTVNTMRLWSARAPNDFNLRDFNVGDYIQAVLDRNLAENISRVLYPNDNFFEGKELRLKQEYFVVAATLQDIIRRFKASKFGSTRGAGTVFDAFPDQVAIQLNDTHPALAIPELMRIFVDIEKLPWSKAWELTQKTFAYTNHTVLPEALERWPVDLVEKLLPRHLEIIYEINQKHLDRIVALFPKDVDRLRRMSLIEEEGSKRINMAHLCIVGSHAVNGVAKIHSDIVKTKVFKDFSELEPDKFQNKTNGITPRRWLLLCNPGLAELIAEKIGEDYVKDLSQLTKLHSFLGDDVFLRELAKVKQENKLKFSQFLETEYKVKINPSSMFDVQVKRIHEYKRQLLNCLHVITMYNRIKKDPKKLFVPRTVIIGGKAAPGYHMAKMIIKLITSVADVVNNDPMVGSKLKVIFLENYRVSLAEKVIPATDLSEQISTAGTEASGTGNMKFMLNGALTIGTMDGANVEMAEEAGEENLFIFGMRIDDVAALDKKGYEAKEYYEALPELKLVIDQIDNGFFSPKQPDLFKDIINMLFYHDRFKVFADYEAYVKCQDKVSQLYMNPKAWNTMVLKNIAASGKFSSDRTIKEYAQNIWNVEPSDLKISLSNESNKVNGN
inactive: [1] -0.028 | filanesib 0.043 | zotarolimus -0.007 | idasanutlin -0.015 | alisertib -0.03 | [2] 0.095 | gefitinib -0.013 | [3] 0.051 | lapatinib -0.075 | pictilisib -0.122 | [4] -0.122 | crizotinib 0.003 | [5] 0.026 | [6] -0.019 | duvelisib 0.03 | gandotinib 0.013 | tozasertib -0.022 | [7] -0.023 | doramapimod 0.001 | ispinesib 0.015

PKN2 (UniProt Q16513)
UniProt Q16513, sequence (Q16513 whole entry, looked up): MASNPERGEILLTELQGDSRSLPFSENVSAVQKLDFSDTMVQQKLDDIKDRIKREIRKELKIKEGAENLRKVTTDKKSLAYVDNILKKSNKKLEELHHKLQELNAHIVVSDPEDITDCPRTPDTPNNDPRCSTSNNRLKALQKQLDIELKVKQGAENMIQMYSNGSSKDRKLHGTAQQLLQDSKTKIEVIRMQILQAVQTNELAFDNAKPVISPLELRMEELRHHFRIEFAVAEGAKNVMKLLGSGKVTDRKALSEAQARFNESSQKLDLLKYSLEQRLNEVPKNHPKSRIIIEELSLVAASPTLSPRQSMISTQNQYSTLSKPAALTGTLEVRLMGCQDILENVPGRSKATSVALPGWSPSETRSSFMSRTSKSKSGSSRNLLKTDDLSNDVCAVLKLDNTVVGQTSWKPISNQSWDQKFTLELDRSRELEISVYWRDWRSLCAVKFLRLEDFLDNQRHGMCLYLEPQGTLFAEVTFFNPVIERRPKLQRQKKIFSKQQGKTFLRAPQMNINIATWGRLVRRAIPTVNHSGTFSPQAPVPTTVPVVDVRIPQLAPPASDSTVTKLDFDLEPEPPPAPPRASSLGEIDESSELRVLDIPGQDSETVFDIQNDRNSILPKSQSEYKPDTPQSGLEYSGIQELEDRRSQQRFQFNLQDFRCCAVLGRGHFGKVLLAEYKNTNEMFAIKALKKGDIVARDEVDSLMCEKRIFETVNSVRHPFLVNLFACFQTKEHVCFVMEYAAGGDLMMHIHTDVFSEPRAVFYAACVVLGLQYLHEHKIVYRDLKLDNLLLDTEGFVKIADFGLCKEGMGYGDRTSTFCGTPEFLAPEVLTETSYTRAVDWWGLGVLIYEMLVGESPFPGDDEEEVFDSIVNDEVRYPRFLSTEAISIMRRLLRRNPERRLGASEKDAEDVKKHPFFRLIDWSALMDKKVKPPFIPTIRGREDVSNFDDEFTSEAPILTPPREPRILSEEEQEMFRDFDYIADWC
inactive: [1] 0.001 | filanesib -0.085 | zotarolimus 0.01 | idasanutlin -0.016 | [2] -0.069 | gefitinib 0.004 | [3] 0.034 | lapatinib -0.013 | pictilisib 0 | [4] 0.025 | crizotinib -0.191 | [5] 0.067 | [6] -0.057 | duvelisib 0.027 | gandotinib -0.058 | [7] 0.133 | doramapimod 0.035 | ispinesib -0.028

POLR3D (UniProt P05423)
UniProt P05423, sequence (P05423 whole entry, looked up): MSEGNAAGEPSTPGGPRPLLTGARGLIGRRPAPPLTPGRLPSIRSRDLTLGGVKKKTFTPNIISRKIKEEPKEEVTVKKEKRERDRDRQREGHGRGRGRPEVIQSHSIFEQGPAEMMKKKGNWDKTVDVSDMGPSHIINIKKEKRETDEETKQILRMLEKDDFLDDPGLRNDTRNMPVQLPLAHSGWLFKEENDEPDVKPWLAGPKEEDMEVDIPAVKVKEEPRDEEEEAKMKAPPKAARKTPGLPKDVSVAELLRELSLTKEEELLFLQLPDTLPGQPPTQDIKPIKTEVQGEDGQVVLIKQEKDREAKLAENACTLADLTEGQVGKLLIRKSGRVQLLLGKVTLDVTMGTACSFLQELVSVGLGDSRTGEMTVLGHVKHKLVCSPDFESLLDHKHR
active: idasanutlin 0.574
inactive: [1] -0.014 | filanesib 0.041 | zotarolimus 0.065 | alisertib -0.091 | [2] -0.017 | gefitinib 0.036 | [3] -0.136 | lapatinib -0.001 | pictilisib 0.013 | [4] 0.088 | crizotinib -0.035 | [5] -0.064 | [6] 0.112 | duvelisib 0.011 | gandotinib -0.056 | tozasertib -0.063 | [7] -0.085 | doramapimod 0.022 | ispinesib -0.05

PNPLA4 (UniProt P41247)
UniProt P41247, sequence (P41247 whole entry, looked up): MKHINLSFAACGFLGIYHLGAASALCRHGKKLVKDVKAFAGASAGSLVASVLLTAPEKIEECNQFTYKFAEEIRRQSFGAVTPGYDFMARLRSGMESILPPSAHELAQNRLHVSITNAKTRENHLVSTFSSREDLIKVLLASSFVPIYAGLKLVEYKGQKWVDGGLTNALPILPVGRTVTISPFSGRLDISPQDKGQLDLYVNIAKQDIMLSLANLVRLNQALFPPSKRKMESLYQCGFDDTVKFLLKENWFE
active: crizotinib -0.651 | doramapimod 0.895
inactive: [1] 0.041 | filanesib -0.184 | zotarolimus -0.142 | idasanutlin 0.003 | alisertib 0.026 | [2] -0.133 | gefitinib 0.015 | [3] 0.113 | lapatinib -0.049 | [4] 0.319 | [6] 0.559 | duvelisib -0.095 | tozasertib -0.005 | [7] 0.117 | ispinesib -0.093

PRKD3 (UniProt O94806)
UniProt O94806, sequence (O94806 whole entry, looked up): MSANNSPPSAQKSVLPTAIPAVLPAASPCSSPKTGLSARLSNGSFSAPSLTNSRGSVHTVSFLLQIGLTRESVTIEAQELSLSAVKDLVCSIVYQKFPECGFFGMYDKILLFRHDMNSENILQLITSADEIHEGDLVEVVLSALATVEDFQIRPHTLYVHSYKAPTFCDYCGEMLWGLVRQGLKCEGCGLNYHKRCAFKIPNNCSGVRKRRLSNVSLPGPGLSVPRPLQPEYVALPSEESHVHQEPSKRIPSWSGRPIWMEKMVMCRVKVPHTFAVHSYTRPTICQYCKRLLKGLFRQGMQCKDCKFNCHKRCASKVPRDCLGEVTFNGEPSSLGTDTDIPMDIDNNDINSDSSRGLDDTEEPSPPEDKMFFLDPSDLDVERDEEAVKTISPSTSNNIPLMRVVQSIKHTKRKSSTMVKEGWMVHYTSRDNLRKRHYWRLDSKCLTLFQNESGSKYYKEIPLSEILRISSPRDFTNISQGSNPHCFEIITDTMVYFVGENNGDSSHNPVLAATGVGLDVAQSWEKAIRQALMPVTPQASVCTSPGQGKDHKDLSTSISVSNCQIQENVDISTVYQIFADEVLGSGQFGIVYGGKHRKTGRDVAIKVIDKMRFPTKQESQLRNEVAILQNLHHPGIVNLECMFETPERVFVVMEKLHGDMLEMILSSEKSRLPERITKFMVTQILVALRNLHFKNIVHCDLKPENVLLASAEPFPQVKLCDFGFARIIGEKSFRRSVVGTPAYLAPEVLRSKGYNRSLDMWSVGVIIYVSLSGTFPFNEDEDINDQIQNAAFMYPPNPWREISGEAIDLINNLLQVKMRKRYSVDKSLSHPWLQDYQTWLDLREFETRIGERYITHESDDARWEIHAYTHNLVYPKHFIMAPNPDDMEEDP
inactive: [1] -0.062 | filanesib -0.002 | zotarolimus 0.084 | idasanutlin 0.171 | alisertib -0.039 | [3] 0.149 | pictilisib 0.255 | [4] -0.132 | crizotinib -0.292 | [6] -0.189 | duvelisib 0.033 | gandotinib 0.092 | [7] 0.039 | doramapimod -0.088 | ispinesib -0.237

PSMD1 (UniProt Q99460)
inactive: [1] 0.009 | filanesib -0.002 | zotarolimus 0.011 | idasanutlin -0.005 | alisertib -0.126 | [2] -0.077 | gefitinib -0.046 | [3] -0.056 | lapatinib 0.069 | pictilisib -0.052 | [4] -0.009 | crizotinib -0.002 | [5] -0.075 | [6] 0.047 | duvelisib -0.081 | gandotinib 0 | tozasertib 0.054 | [7] 0.017 | doramapimod 0.036 | ispinesib 0.048
